# Source: PubChem BioAssay (Buhrlage Lab, Dana-Farber Cancer Institute and Novartis Institutes for BioMedical Research (Cambridge, Mass))
# USP8 block – inhibitors of human USP8 deubiquitinase; inhibition, % at 20 µM; AID 1645853, 2021; purified USP8, Ub-rhodamine cleavage fluorescence, 30 min; Ubiquitin carboxyl-terminal hydrolase 8 (Homo sapiens), P40818; 47,000 tested, 4.2% active
# USP30 inh – inhibitors of human USP30 deubiquitinase | 47,000 tested, 5.3% active | inhibition, % at 25 µM | purified USP30, Ub-rhodamine cleavage fluorescence
# Target sequence (Q70CQ3 whole entry, looked up): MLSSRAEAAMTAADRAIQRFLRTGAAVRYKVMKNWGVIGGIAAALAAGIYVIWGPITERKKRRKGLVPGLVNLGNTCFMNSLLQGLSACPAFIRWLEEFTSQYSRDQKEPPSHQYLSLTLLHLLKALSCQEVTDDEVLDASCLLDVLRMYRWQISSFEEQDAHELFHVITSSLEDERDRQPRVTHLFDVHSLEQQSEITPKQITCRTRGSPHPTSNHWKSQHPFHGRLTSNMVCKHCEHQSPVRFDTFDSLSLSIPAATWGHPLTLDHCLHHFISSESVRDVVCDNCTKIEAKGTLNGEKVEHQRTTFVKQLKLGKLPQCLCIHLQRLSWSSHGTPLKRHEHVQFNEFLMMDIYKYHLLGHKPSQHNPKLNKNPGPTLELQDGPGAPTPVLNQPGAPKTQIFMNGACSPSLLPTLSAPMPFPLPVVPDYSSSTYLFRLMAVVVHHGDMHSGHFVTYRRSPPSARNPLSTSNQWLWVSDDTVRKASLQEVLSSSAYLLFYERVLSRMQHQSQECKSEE
# USP17 inh – inhibitors of human USP17 deubiquitinase | inhibition, % at 50 µM | purified USP17, Ub-rhodamine cleavage fluorescence, 3 h | 47,000 tested, 6.5% active
# An asterisk follows results filed as active; nt = no result shown. Sampled rows, rich in hits. Any-hit rate of the full collection: about 12%. Rule as the data show it: active = inhibition above about 30%; inactive = the rest.
SMILES,USP8 block,USP30 inh,USP17 inh
O=C(Cn1c(C(F)(F)F)nc2cc3c(cc21)OCCO3)NCC1CCCO1 (stereo unspecified),2.4,5.9,-8.3
COc1ccc(CNC(=O)CSc2nc3nc(C)ccc3o2)cc1,-32.6,11.2,52.1*
CNc1nc(C2CCCN2C(=O)c2c(C)oc3c2CCCC3)nc2c1CCN(C(C)=O)C2 (stereo unspecified),17.5,1.6,5.4
CC1OC2CC(=O)OC2C2=C1C(=O)c1c(O)cccc1C2=O (stereo unspecified),0.7,-2.9,93.8*
Cc1ccc(-c2nc(C(=O)N3CCC(C(=O)O)CC3)cs2)cc1,5.7,-0.2,0.9
O=c1cc(CCC2CN(Cc3ncccc3F)CCO2)nc[nH]1 (stereo unspecified),2.9,-1.6,-2.9
Cc1ccc(-c2ncc(NC(=O)COc3cccc(C)c3)cn2)cc1,30.3*,-69.5,-12.2
COc1ccc(C(CNC(=O)c2sc3ccccc3c2Cl)N(C)C)cc1 (stereo unspecified),-18.5,-23.2,-12.7
Cc1ccsc1C1CCCCCN1S(=O)(=O)c1ccc(Cl)cc1 (stereo unspecified),16.6,14.3,9.0
Cc1noc(C)c1CC(=O)N1CCC(Oc2cc(N(C)C)ncn2)C1 (stereo unspecified),-0.5,-2.0,-3.9
O=C(NCc1ccc(N2CCCC2=O)cc1)c1ccc(-n2cccn2)cc1,26.8,22.2,9.2
CC(=O)c1c(C)oc2c1cc(OC(=O)c1ccccc1)c1ccccc12,12.7,12.8,-0.4
Cc1nc(-c2ncc(C)[nH]2)cc(C2CCCCN2C(=O)C(C)(C)C)n1 (stereo unspecified),0.2,11.2,1.6
O=C(Cc1ccccc1F)Nc1nc(-c2ccco2)c(-c2ccco2)s1,73.9*,-111.3,nt
Cc1ccc(Nc2c(-c3ccccc3O)nc3c[n+](CC(N)=O)ccn23)cc1,36.5*,-224.3,-63.8
Cn1c2ccccc2c2ncn(Cc3ccc(F)cc3)c(=O)c21,-1.5,33.9*,71.2*
COc1ccc2c(c1)CCc1c-2n[nH]c1C(=O)Nc1cc(C)on1,2.5,54.7*,32.9*
Cc1ccc(NC(=O)c2ccccc2C)cc1,14.5,20.1,9.3
CCc1nnc(-c2cc(S(=O)(=O)N3CCN(c4ccccn4)CC3)c[nH]2)o1,40.5*,17.5,6.8
COc1ccccc1CCNC(=O)C(=O)c1c(C)n(C)c2ccccc12,-2.4,-5.7,0.7
COc1cccc(CNC(=O)c2ccc3noc(-c4ccc(C)cc4)c3c2)c1,-38.0,-17.2,-12.3
COC(=O)c1ccc(C(=O)Nc2cc3ccccc3cc2NC(=O)c2ccc(C(=O)OC)cc2)cc1,16.2,40.8*,68.2*
O=C(COc1cccc2c1CCN(Cc1cccnc1)C2=O)Nc1ccc2c(c1)OCCO2,-88.1,5.5,58.7*
COC(=O)c1ccc(C(=O)Nc2ccc3sccc3c2)cc1,30.7*,26.7,22.5
O=C(NC1CCCC1)C1CCN(c2cc(N3CCCCC3)ncn2)CC1,8.5,17.7,10.9
SMILES,USP8 block,USP30 inh,USP17 inh
O=c1[nH]c2ccc(Nc3nc4ccccc4n4cnnc34)cc2[nH]1,-27.0,nt,8.5
CC1=C(C(=O)Nc2ccccc2)C(c2cccc(OCc3ccc(F)cc3)c2)n2ncnc2N1 (stereo unspecified),-10.7,0.7,-11.5
CN(C(=O)c1cccs1)c1nc2c(s1)CCc1occc1-2,6.1,-5.0,36.9*
Cc1ccc2nc(CNc3cc(F)ccc3C)cc(=O)n2c1,-3.5,-56.3,-12.3
CCCCOC(=O)c1c(C)oc2c1cc(NS(=O)(=O)c1ccc(CC)cc1)c1ccccc12,44.8*,-51.4,14.3
CN(C)C(=O)c1cc(C2CN(C(=O)c3ccc4ncccc4c3)CCO2)nc2ccccc12 (stereo unspecified),0.0,12.8,4.0
CC(=O)N(O)[C@@H]1c2cc(C#N)ccc2OC(C)(C)[C@H]1O,33.9*,11.4,4.1
COc1ccc2c(c1)c1ncn(CCN3CCCC3)c(=O)c1n2C,-1.2,-28.5,-20.2
CCSc1ccccc1C(=O)NCC1(O)CCOc2ccccc21 (stereo unspecified),-11.8,-5.0,-2.5
O=C(Cc1ccccc1)Nc1ccc2[nH]ncc2c1,61.3*,-174.3,27.4
C=C1CCC2[C@](C)(CCC[C@]2(C)C(=O)OC)[C@H]1CCc1ccoc1CNC(CCSC)C(=O)O (stereo partly specified),43.1*,-60.0,28.1
Cc1ccc(CNC(=O)c2ccc(N3CCC(C)CC3)c([N+](=O)[O-])c2)cc1,-10.9,-1.0,-7.3
CSc1ccc(C(=O)Nc2nc(-c3ccncc3)cs2)cc1,43.8*,5.2,23.8
Cn1nc(-c2nc(-c3ccccc3F)no2)c2c1CCN(C(=O)c1ccncc1)C2,-0.6,-10.2,-6.3
Cc1cn2c(=O)cc(COC(=O)c3ccc(NC(=O)c4ccccc4)cc3)nc2s1,1.5,-41.4,39.5*
O=C(NCc1ccc(F)cc1)NCc1cnn2ccccc12,0.2,-0.5,0.3
CC1=C(c2ccc(C)c(C)c2)S(=O)(=O)NC1=NCC(=O)NCc1cccc(C)c1,-13.4,2.2,10.6
Cc1ccc(CS(=O)(=O)c2cn(CC(=O)NCCC3=CCCCC3)c3ccccc23)cc1,14.8,-13.0,6.6
C[C@@H](NC(=O)c1ccc2c(c1)OCCO2)c1nc2cc(-c3ccccc3F)ncn2n1,-6.2,77.8*,65.9*
COc1ccc(-c2ocnc2C(=O)Nc2cccc(C)c2C)cc1,3.0,-0.8,5.4
O=S(=O)(C1CC1)N1CCc2[nH]nc(-c3ccccc3)c2C1,-16.7,12.1,-0.2
O=C(Nc1ccccc1)c1ccc2noc(-c3ccc(F)cc3)c2c1,-59.0,-12.6,-6.7
O=C(NCC(c1ccccc1)N1CCCC1)c1cc(-c2ccc3c(c2)OCCO3)on1 (stereo unspecified),3.7,-78.6,-8.5
CS(=O)(=O)c1ccc2nc(N(Cc3cccnc3)C(=O)c3ccc4ccccc4c3)sc2c1,63.4*,51.5*,52.6*
CN(Cc1ccc2c(c1)OCO2)C(C(=O)Nc1ccc(F)cc1)c1ccccc1 (stereo unspecified),16.8,38.9*,13.3
SMILES,USP8 block,USP30 inh,USP17 inh
CC[C@@]1([C@@H]2O[C@@H]([C@H]3O[C@@](O)(CO)[C@H](C)C[C@@H]3C)C[C@@H]2C)CC[C@H]([C@]2(C)CCC3(C[C@H](O)[C@@H](C)[C@@H]([C@@H](C)[C@H](OC)[C@H](C)C(=O)O)O3)O2)O1 (stereo partly specified),0.1,18.7,4.6
Cc1n[nH]c(C)c1CNC(=O)c1nnn(-c2ccccc2F)c1-c1ccccn1,-26.2,-194.2,-53.6
Cc1nc2cc(-c3noc(-c4nn(C)c5ccccc45)n3)ccc2o1,-2.1,41.5*,19.2
COc1cc(NCc2nc3scc(-c4ccccc4)c3c(=O)[nH]2)cc(OC)c1,-38.9,-54.9,-4.5
O=C(Nc1ccc2c(c1)OCCO2)Nc1ccccc1OCc1cc(=O)n2ccccc2n1,-8.4,-3.9,4.3
Cc1cc(=O)oc2cc(OCC(=O)NC3CCN(Cc4ccccc4)CC3)ccc12,-0.3,-12.2,1.5
Cc1cccn2c(=O)c3cc(C(=O)NCCCOC(C)C)n(Cc4ccccc4)c3nc12,-7.9,0.5,-10.1
CN1c2ccccc2C(=O)N2CCc3c([nH]c4ccccc34)[C@H]21,8.5,-15.6,-17.4
Cc1cnc(C(=O)N2CCCCC2c2nc(C)c3c(n2)N(CC(C)C)C(=O)CC3)cn1 (stereo unspecified),15.0,11.0,9.5
CS(=O)(=O)N1CC(C(=O)N2C[C@@H](O)[C@H](N3CCCC3)C2)C1,-0.2,1.7,2.9
Cc1nc(C2CCN(C(C)C)CC2)cc(N2C(=O)OCC2C)n1 (stereo unspecified),3.4,-10.1,0.3
O=[N+]([O-])c1ccc(S(=O)(=O)N2CCCC2c2ccco2)cc1 (stereo unspecified),-1.5,1.2,-19.7
